The nature of assay [1]: qHTS Assay for Identifying Gametocytocidal Compounds (AID 743244). Further: potency means the concentration at half of the fitted maximal effect.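 On max response: on the % scale 0 is the no-effect control and ±100 the full control effect; actives lower the fluorescent signal which means gametocytes are killed.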 The settings on record: P. falciparum 3D7 stage III-V gametocytes, alamarBlue, 72 h; max response: stronger effect = lower value. The procedure, abridged:
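Viability read-out was resazurin reduction (alamarBlue, 24 h) measured at Ex 525/Em 598 nm. Beforehand, late-stage (III-V) 3D7 P. falciparum gametocytes at 20,000 cells/well were incubated with compound 72 h at 37C under 5% CO2.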

Assay [2] in a line: qHTS assay for measurement of the activity of small molecule inhibitors on Zika virus induced Caspase-3 activity in human iPSC derived neural progenitor cells (hNPCs) (AID 1224857). Further: nearly all actives have a fitted effect of over 65% in size. Further: potency means the concentration at half of the fitted maximal effect. The essentials: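 Percent inhibition of virus-induced caspase-3/7 luminescence (Caspase-Glo), scaled between uninfected cells and Zika-infected cells. hNPCs received compound 1 hr before ZIKV at 2 FFU/cell, with 6 hours infection at 37 C.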
Background: Quantitative high-throughput screening tests each substance at several concentrations.

Assay [3] is described as follows: qHTS profiling of the MIPE4 collection as inhibitors of Plasmodium falciparum (3D7) proliferation (AID 743344; call rule not given here;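 further: scaled between DMSO vehicle wells and 0.29 µM artemisinin as full inhibition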). The conditions noted are these: P. falciparum 3D7 in erythrocytes, SYBR Green DNA fluorescence, 72 h; at 28.5 µM (top of the series). The procedure, abridged:
(§1)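 Erythrocytes infected with P. falciparum (0.3% parasitemia, 2.5% hematocrit) incubated with compounds 72 h at 37 C, 5% CO2. Lysis with saponin/Triton buffer containing SYBR Green I, overnight at room temperature in the dark; DNA fluorescence (485/535 nm) normalised to 0.29 uM artemisinin and DMSO.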

The nature of assay [4]: qHTS profiling of the MIPE4 collection as inhibitors of Plasmodium falciparum (DD2) proliferation (AID 743345; call rule not given here). The settings on record: P. falciparum Dd2 in erythrocytes, SYBR Green DNA, 72 h; at 28.5 µM (top of the series). The essentials:
as §1

Assay [5] can be described thus: qHTS profiling of the MIPE4 collection as inhibitors of Plasmodium falciparum (DD2) proliferation (Rep 2) (AID 743346; call rule not given here). The conditions noted are these: P. falciparum Dd2 in erythrocytes, SYBR Green DNA, 72 h; at 28.5 µM (top of the series). The essentials: as §1
The nature of assay [6]: qHTS profiling of the MIPE4 collection as inhibitors of Plasmodium falciparum (HB3) proliferation (AID 743347; call rule not given here;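 further: plate controls were DMSO vehicle wells for no effect and artemisinin wells for full effect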). The settings on record: P. falciparum HB3 in erythrocytes, SYBR Green DNA, 72 h; at 28.5 µM (top of the series). The essentials: as §1

Where “and” joins values, the source holds several entries; their conditions need not be identical. Identical values can stand only once. Inconclusive results are not listed. Calls of active or inactive are those of the source. Unless noted, the call rests on the fitted dose curve; in most records, active means well fitted curve in the direction sought with a large enough effect; inconclusive means small, poorly fitted or top-dose-only effect, or another doubt; inactive means no such curve, though single readings can be large; an effect the other way counts as inactive or inconclusive.

`CCOC(=O)[C@H](CCc1ccccc1)N[C@@H](C)C(=O)N1[C@H](C(=O)O)C[C@@H]2CCC[C@@H]21`: in assay [1], the max response is -0.0266% (inactive). The Potency entry in assay [2] was “inactive”.

In the case of `CCCCN=C(N)N=C(N)N`, in assay [1], the max response was 0.948% (inactive). In addition, the Potency entry in assay [2] is “inactive”.

Consider `CC(=O)NCCCCCC(=O)O`, for which the max response in assay [1] is -5.55% (inactive). The Potency entry in assay [2] was “inactive”.

For `CC(C)CCCC(C)N` (configuration not stated), the max response in assay [1] was 6.57% (inactive). In addition, the Potency result in assay [2] is “inactive”.

As for `COc1ccc(-c2cc(C(F)F)nn2-c2ccc(S(N)(=O)=O)cc2)cc1F`, the max response in assay [1] is 25.1% (inactive). For the same molecule, the Potency result in assay [2] was “inactive”.

For `O=S(c1cc(Cl)cc(Cl)c1O)c1cc(Cl)cc(Cl)c1O`, the max response in assay [1] is 11.4% (inactive). Also, in assay [2], the Potency entry was “inactive”.

Turning to `NC(=S)N/N=C/c1cccnc1`, the max response in assay [1] is -11.6% (inactive). In addition, in assay [2], the Potency result was “inactive”.

For the molecule `c1ccc(-c2nc[nH]c2-c2ccccc2)cc1`, the max response in assay [1] is -4.96% (inactive). Moreover, the Potency entry in assay [2] is “inactive”.

Turning to `NC(=O)C1(N2CCCCC2)CCN(CCCC(=O)c2ccc(F)cc2)CC1`, the max response in assay [1] is 6.95% (inactive). Besides, the Potency entry in assay [2] is “inactive”.

Turning to `CCCCCCCCCCCCOCCOCCOCCOCCOCCOCCOCCOCCOCCO`, the max response in assay [1] is 14.7% (inactive). Also, the Potency result in assay [2] is “inactive”.

In the case of `C[N+]12CCC(CC1)C(OC(=O)C(O)(c1ccccc1)c1ccccc1)C2` (configuration not stated), the max response in assay [1] is -5.86% (inactive). In assay [2], the Potency result was “inactive”.

With `COc1cc(N)c(Cl)cc1C(=O)NC1CCN(Cc2ccccc2)CC1`, the max response in assay [1] is -0.971% (inactive). Further, the Potency entry in assay [2] was “inactive”.

`CCN1/C(=C/C=C/c2sc3ccccc3[n+]2CC)Sc2ccccc21`: the results for the Potency in assay [1] and in assay [2] were 1.58 µM (active) and 3.16 µM (active), respectively.

Take `CCc1oc2ccccc2c1C(=O)c1cc(Br)c(O)c(Br)c1`: in assay [1], the max response is -6.8% (inactive). In assay [2], the Potency entry is “inactive”.

Turning to `CCOC(=O)[C@@](C)(N)Cc1ccc(O)c(O)c1`, the max response in assay [1] is 1.03% (inactive). The Potency result in assay [2] was “inactive”.

`NCCNC(=O)c1ccc(Cl)cn1`: the max response in assay [1] was -2.71% (inactive). Moreover, the Potency entry in assay [2] is “inactive”.

With `CCCCCCCCCCCCSCCOCCO`, the max response in assay [1] was 3.73% (inactive). Further, the Potency result in assay [2] is “inactive”.

As for `CCNC(=O)/C=C/c1cccc(Br)c1`, the max response in assay [1] is 3.79% (inactive). Also, the Potency result in assay [2] is “inactive”.

On to `Nc1ccc(C(=O)NCC(=O)O)cc1`, for which the max response in assay [1] is 6.7% (inactive). For the same molecule, the Potency entry in assay [2] was “inactive”.

Regarding `Cc1cc(-c2ccccc2)nnc1NCCN1CCOCC1`, the max response in assay [1] was -0.774% (inactive) and -9.14% (inactive). For the same molecule, the Potency result in assay [2] is “inactive”.

On to `C=C1c2cccc(O)c2C(O)=C2C(=O)[C@]3(O)C(O)=C(C(N)=O)C(=O)[C@@H](N(C)C)[C@@H]3[C@@H](O)[C@H]12`, for which the max response in assay [1] was -4.37% (inactive). Moreover, the Potency result in assay [2] was “inactive”.

As to `CC(=C(CCOC(=O)C(C)C)SSC(CCOC(=O)C(C)C)=C(C)N(C=O)Cc1cnc(C)nc1N)N(C=O)Cc1cnc(C)nc1N`, the max response in assay [1] is -5.02% (inactive). The Potency in assay [2] was 11.2 µM (active).

On to `CCOC(=O)C(C#N)=C(c1ccccc1)c1ccccc1`, for which the max response in assay [1] is -6.54% (inactive). The Potency result in assay [2] was “inactive”.

Turning to `NS(=O)(=O)c1cc2c(cc1Cl)NC(CC1CCCC1)NS2(=O)=O` (configuration not stated), the max response in assay [1] was 17.3% (inactive). For the same molecule, in assay [2], the Potency entry was “inactive”.

Turning to `CN(C)CCOC(c1ccc(Cl)cc1)c1ccccn1` (configuration not stated), the max response in assay [1] was 1.88% (inactive). The Potency result in assay [2] was “inactive”.

In the case of `COc1ccc(S(=O)(=O)N2c3ccc(Cl)cc3[C@@](O)(c3ccccc3Cl)[C@H]2C(=O)N2CCC[C@@H]2C(N)=O)cc1OC`, the max response in assay [1] is 20.2% (inactive). Moreover, the Potency entry in assay [2] is “inactive”.

Take `COc1cc(C(=S)N2CCOCC2)ccc1O`: the max response in assay [1] was 19.6% (inactive). In assay [2], the Potency result is “inactive”.

As for `CN(Cc1ccc(C(C)(C)C)cc1)Cc1cccc2ccccc12`, the max response in assay [1] is 18.1% (inactive) and -10.3% (inactive). Moreover, in assay [2], the Potency entry was “inactive”.

In the case of `O=C(N/N=C/c1ccc([N+](=O)[O-])o1)c1ccc(O)cc1`, the Potency in assay [1] is 1.12 µM (active). Moreover, the Potency entry in assay [2] was “inactive”.

As for `CCN1CCN(C(=O)N[C@@H](C(=O)N[C@@H]2C(=O)N3C(C(=O)O)=C(CSc4nnnn4C)CS[C@H]23)c2ccc(O)cc2)C(=O)C1=O`, the max response in assay [1] is 14.5% (inactive). The Potency entry in assay [2] is “inactive”.

On to `CC[C@H](c1ccc(O)cc1)[C@@H](CC)c1ccc(O)cc1`, for which the max response in assay [1] was 11.9% (inactive). The Potency result in assay [2] was “inactive”.

Consider `C[C@]12CCC(=O)C=C1C=C[C@@H]1[C@@H]2CC[C@@]2(C)[C@H]1CC[C@@]21CCC(=O)O1`, for which the max response in assay [1] is 1.8% (inactive). Also, in assay [2], the Potency entry was “inactive”.

As for `CC(=O)Nc1ccc(OCC(O)CNC(C)C)cc1` (configuration not stated), the max response in assay [1] was -2.82% (inactive). The Potency result in assay [2] was “inactive”.

For the molecule `CC(C(=O)O)c1cccc(Oc2ccccc2)c1` (configuration not stated), the max response in assay [1] was 17.6% (inactive). For the same molecule, in assay [2], the Potency entry is “inactive”.

Consider `Cc1cn([C@H]2C[C@H](F)[C@@H](CO)O2)c(=O)[nH]c1=O`, for which the max response in assay [1] was -5.75% (inactive). In addition, the Potency entry in assay [2] is “inactive”.

With `CCC1Nc2cc(Cl)c(S(N)(=O)=O)cc2S(=O)(=O)N1` (configuration not stated), the max response in assay [1] is 7.47% (inactive). The Potency entry in assay [2] is “inactive”.

Take `NS(=O)(=O)Cc1noc2ccccc12`: the max response in assay [1] is -3.32% (inactive). In assay [3], this molecule yielded a parasite growth, % of DMSO control of 102%. In assay [4], this molecule returned a parasite growth remaining, % of DMSO control (lower = more inhibition) of 99.5%. Moreover, in assay [5], the parasite growth, % of control (lower = inhibition) turned out to be 74.3%. Further, the growth, % of control in assay [6] came to 106%. Moreover, the Potency entry in assay [2] is “inactive”.

For the molecule `NS(=O)(=O)c1ccc(Cl)c(S(N)(=O)=O)c1`, the max response in assay [1] was -1.41% (inactive). The Potency entry in assay [2] was “inactive”.

In the case of `Cc1cccc(C)c1NC(=O)CN1CCCC1`, the max response in assay [1] is 20.5% (inactive). Further, in assay [2], the Potency result is “inactive”.

The values above are taken from PubChem BioAssay (NCATS).
